In PubChem BioAssay (NCATS):
Several values for one entry are separate records, joined by “and”; a condition that tells them apart may be missing. Identical values can stand only once. Inconclusive results are not listed. Where a call stands in place of a potency, no number is given. Activity calls are given as the source filed them. Calls come from the whole dose curve; as a rule, active = well fitted curve in the direction sought with a large enough effect; inconclusive = small, poorly fitted or top-dose-only effect, or another doubt; inactive = no such curve, though single readings can be large; an effect the other way counts as inactive or inconclusive.

How the values were obtained:
[1] = biological target: Tyrosine-protein kinase Yes (Homo sapiens) (UniProt P07947); assay: qHTS for small molecule inhibitors of Yes1 kinase: Primary Screen (AID 686947); details: Yes1 kinase biochemical qHTS inhibition; series mostly up to 76.9 µM; note: nearly all actives have a fitted effect of over 60% in size; note: potency is the fitted concentration of half-maximal effect
Chain of Tyrosine-protein kinase Yes (Homo sapiens) (P07947 whole entry, looked up): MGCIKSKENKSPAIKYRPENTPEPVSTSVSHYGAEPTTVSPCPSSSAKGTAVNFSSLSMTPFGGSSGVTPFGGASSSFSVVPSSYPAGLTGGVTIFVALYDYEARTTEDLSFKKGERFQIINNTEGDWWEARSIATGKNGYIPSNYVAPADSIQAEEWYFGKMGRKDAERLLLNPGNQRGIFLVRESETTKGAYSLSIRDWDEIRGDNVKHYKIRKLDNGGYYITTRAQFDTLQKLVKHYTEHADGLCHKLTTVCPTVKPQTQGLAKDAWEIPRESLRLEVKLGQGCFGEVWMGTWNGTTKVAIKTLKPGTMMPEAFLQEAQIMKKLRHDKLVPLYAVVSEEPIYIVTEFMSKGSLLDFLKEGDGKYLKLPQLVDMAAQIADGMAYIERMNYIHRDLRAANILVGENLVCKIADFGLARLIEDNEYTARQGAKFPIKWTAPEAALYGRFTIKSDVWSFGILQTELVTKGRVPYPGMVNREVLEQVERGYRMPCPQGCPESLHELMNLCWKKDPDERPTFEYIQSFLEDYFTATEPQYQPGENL
Procedure, shortened: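 ADP-Glo luminescence readout; final 4 nM Yes1, 0.1 mM ATP, 0.3 mg/mL poly(E4Y), Tris pH 7.5, MgCl2, DTT, Brij-35. 20 min compound preincubation, 60 min reaction at RT. Normalized to DMSO wells with and without enzyme.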

[2] = qHTS for small molecule inhibitors of Yes1 kinase: Counter Assay (AID 686950); details: series mostly up to 76.9 µM;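 note: no kinase present so only ADP-Glo detection of a fixed ADP amount is tested; luminescence from ADP-Glo reporting ADP in a fixed ATP and ADP mixture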
Procedure, shortened: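 Luminescence read-out from ADP-Glo quantifies a fixed ADP amount (0.02 mM ADP with 0.08 mM ATP) after 60 min at room temperature; signal is normalized between DMSO wells with ATP/ADP and with 0.1 mM ATP alone.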

## CN(C)CCCn1c(-c2nonc2N)nc2cnccc21
[1]
  Potency: inactive
[2]
  outcome: inactive

## CCNC(=O)OC1CNC(C#Cc2cc3ncnc(Nc4ccc(OCc5cccc(F)c5)c(Cl)c4)c3s2)C1 (centres undefined)
[1]
  Potency: 8.23 µM (active)
[2]
  outcome: inactive

## NC(=O)c1cccc(Nc2nccc(Nc3cccc4[nH]ncc34)n2)c1
[1]
  Potency: 0.0292 µM (active)
[2]
  outcome: inactive

## CS(=O)(=O)CCNCc1ccoc1-c1ccc2ncnc(Nc3ccc(OCc4ccccc4)cc3)c2c1
[1]
  Potency: 3.68 µM (active)
[2]
  outcome: inactive

## NC(=O)c1cc(-c2ccc(F)cc2)cc(-c2ccncc2)c1N
[1]
  Potency: inactive
[2]
  outcome: inactive

## O=C(OC1CNC(C#Cc2cc3ncnc(Nc4ccc5c(cnn5Cc5ccccc5)c4)c3s2)C1)N1CCOCC1 (centres undefined)
[1]
  Potency: 1.04 µM (active)
[2]
  outcome: inactive

## NS(=O)(=O)c1ccc(N=Cc2c(O)[nH]c3ccc4ncsc4c23)cc1
[1]
  Potency: 823 nM (active) and 923 nM (active)
[2]
  outcome: inactive

## CC1=C(C(=O)Nc2cc(Cl)c3[nH]ncc3c2)C(c2ccc(C(F)(F)F)cc2)CC(=O)N1 (centres undefined)
[1]
  Potency: 2.6 µM (active)
[2]
  outcome: inactive

## CC(Oc1cc(-n2cnc3ccc(OCC4CCN(C)CC4)cc32)sc1C(N)=O)c1ccccc1C(F)(F)F (centres undefined)
[1]
  Potency: 1.46 µM (active)
[2]
  outcome: inactive

## NC(=O)c1sc(-n2cnc3ccccc32)cc1OCc1ccccc1Br
[1]
  Potency: 18.4 µM (active)
[2]
  outcome: inactive

## NC(=O)CCc1ccccc1Oc1nccc(-c2c(-c3ccc(F)cc3)ncn2C2CCNCC2)n1
[1]
  Potency: inactive
[2]
  outcome: inactive

## CCn1c(-c2nonc2N)nc2c(C#CC(C)(C)O)ncc(OCC3CCNCC3)c21
[1]
  Potency: 23.2 µM (active)
[2]
  outcome: inactive
